Common to all, as to assay: DAPPL (digital affinity profiling via proximity ligation, sequencing); 10 mM Tris-HCl pH 7.5, 50 mM NaCl, 1 mM DTT, 4% glycerol, room temperature, 30 min; GST-TFs on glutathione beads, 16-mer random dsDNA library, 0.1% formaldehyde crosslink after washing; high values mean tight binding
The target in test [1] is T1, FLI1 (Homo sapiens, UniProt Q01543 1-452).
T1 sequence: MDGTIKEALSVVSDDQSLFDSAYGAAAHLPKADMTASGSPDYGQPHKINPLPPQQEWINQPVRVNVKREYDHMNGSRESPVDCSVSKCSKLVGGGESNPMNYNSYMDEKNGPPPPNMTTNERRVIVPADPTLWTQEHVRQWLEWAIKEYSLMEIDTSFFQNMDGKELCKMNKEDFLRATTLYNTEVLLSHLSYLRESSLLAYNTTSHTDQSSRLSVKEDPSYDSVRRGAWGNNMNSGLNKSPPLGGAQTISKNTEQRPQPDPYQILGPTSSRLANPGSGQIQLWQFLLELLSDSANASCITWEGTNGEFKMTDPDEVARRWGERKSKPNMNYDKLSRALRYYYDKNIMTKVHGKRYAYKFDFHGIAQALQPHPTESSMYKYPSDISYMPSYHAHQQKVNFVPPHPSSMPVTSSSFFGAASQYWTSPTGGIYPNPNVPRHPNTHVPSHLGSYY
To be noted: protein: recombinant; tags: N-terminal GST; dsDNA, one strand shown. Summed up:
(§1)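 Each value of binding signal is a hexamer's read frequency for a factor divided by the same hexamer's frequency in the tag-only sample. Barcoded, bead-captured GST fusions of human transcription factors made in yeast were pooled with that sample and incubated with 200 nmole of a random double-stranded 16-mer DNA library in Tris/NaCl/DTT/glycerol buffer at room temperature for 30 min. Washing, 0.1% formaldehyde crosslinking, proximity ligation, PCR and Illumina NextSeq500 sequencing followed.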

Test [2] addresses T2, ELK1 (Homo sapiens, UniProt P19419 1-428).
T2 sequence: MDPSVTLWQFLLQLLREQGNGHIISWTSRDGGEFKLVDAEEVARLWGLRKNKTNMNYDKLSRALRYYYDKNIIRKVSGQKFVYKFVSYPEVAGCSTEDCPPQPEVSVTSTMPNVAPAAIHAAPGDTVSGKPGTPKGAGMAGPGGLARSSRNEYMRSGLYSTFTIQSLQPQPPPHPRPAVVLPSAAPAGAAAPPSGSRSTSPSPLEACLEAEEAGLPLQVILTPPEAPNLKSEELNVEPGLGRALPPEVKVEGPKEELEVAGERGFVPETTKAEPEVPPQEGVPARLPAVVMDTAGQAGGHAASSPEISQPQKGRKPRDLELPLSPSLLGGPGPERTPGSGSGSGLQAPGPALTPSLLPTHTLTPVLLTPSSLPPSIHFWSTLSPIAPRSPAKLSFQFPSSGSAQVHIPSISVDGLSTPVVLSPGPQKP
The conditions noted are these: protein: recombinant; tags: N-terminal GST; dsDNA, one strand shown. A digest of the protocol:
as §1

Test [3] addresses T3, GABPA (Homo sapiens, UniProt Q06546 1-454).
T3 sequence: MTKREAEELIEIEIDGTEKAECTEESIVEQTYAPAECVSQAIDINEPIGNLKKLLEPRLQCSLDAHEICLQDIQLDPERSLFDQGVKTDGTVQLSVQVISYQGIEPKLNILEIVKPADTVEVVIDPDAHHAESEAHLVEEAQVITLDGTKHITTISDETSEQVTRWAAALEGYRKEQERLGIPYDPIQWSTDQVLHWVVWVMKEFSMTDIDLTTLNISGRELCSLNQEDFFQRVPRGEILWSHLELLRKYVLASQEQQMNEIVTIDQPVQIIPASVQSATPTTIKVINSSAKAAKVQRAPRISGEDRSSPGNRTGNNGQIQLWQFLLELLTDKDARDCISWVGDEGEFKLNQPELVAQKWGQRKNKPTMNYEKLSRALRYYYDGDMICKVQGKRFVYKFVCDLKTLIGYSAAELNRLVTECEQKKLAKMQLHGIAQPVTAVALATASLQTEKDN
To be noted: protein: recombinant; tags: N-terminal GST; dsDNA, one strand shown. Summed up: as §1

The target of test [4] is T4, ERG (Homo sapiens, UniProt P11308 1-479).
T4 sequence: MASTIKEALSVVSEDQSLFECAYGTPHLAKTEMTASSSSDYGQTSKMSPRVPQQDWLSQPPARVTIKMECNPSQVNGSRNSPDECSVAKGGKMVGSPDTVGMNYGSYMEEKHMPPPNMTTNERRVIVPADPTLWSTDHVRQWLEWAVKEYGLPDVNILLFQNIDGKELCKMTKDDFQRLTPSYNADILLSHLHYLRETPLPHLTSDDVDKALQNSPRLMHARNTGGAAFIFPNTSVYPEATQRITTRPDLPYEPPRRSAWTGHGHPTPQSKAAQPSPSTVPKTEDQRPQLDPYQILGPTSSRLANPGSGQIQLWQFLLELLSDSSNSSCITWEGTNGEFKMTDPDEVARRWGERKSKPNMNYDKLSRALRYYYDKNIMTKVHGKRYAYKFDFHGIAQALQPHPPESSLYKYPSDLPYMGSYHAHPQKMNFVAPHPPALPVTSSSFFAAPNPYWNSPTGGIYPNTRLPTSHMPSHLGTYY
The conditions noted are these: protein: recombinant; tags: N-terminal GST; dsDNA, one strand shown. A digest of the protocol:
as §1

Test [5] has as its target ELF1 (Homo sapiens, UniProt P32519 1-619). The conditions noted are these: protein: recombinant; tags: N-terminal GST; dsDNA, one strand shown. A digest of the protocol:
as §1

Test [6] has as its target SPI1 (Homo sapiens, UniProt P17947 1-270). The conditions noted are these: protein: recombinant; tags: N-terminal GST; dsDNA, one strand shown. Summed up: as §1
Test [7] deals with T5, ELK3 (Homo sapiens, UniProt P41970 1-407).
T5 sequence: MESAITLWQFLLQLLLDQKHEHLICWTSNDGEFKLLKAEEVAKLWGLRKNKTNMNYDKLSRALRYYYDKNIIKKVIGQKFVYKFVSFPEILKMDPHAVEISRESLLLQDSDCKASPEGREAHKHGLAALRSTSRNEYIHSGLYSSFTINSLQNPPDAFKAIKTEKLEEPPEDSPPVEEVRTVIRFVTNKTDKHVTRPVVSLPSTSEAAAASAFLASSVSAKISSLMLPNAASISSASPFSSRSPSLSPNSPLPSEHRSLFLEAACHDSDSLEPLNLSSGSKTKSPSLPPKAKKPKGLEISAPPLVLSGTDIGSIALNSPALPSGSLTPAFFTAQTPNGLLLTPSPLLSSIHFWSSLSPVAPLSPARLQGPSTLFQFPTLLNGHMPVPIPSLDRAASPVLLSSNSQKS
The conditions noted are these: protein: recombinant; tags: N-terminal GST; dsDNA, one strand shown. Summed up:
as §1

For test [8], the target named is T6, FEV (Homo sapiens, UniProt Q99581 1-238).
T6 sequence: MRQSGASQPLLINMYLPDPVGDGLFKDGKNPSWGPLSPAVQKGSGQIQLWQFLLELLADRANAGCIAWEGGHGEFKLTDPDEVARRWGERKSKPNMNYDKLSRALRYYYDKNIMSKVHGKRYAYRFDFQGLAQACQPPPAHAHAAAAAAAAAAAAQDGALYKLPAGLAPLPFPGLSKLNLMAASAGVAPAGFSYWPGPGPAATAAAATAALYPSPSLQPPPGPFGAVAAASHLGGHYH
To be noted: protein: recombinant; tags: N-terminal GST; dsDNA, one strand shown. A digest of the protocol: as §1

Test [9] addresses ETV5 (Homo sapiens, UniProt P41161 1-510). The conditions noted are these: protein: recombinant; tags: N-terminal GST; dsDNA, one strand shown. Summed up: as §1
Test [10] concerns the target HSF1 (Homo sapiens, UniProt Q00613 1-529). The conditions noted are these: protein: recombinant; tags: N-terminal GST; chain copies: 3; dsDNA, one strand shown. A digest of the protocol:
as §1

The target in test [11] is ELF4 (Homo sapiens, UniProt Q99607 1-663). To be noted: protein: recombinant; tags: N-terminal GST; dsDNA, one strand shown. A digest of the protocol: as §1
The target in test [12] is T7, ELK4 (Homo sapiens, UniProt P28324-2 1-405).
T7 sequence: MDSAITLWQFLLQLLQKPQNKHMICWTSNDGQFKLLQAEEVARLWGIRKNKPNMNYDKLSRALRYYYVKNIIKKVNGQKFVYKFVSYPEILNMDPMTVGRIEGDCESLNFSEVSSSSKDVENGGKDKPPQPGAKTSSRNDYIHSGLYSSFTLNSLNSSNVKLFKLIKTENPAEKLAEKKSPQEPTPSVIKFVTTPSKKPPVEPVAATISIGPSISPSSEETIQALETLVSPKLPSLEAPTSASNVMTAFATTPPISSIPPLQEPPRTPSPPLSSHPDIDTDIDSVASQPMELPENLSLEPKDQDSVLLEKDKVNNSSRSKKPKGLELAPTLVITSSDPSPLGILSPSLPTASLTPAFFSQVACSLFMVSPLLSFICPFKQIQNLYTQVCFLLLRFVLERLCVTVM
The conditions noted are these: protein: recombinant; tags: N-terminal GST; dsDNA, one strand shown. A digest of the protocol: as §1

The target of test [13] is T8, ETV2 (Homo sapiens, UniProt O00321 1-342).
T8 sequence: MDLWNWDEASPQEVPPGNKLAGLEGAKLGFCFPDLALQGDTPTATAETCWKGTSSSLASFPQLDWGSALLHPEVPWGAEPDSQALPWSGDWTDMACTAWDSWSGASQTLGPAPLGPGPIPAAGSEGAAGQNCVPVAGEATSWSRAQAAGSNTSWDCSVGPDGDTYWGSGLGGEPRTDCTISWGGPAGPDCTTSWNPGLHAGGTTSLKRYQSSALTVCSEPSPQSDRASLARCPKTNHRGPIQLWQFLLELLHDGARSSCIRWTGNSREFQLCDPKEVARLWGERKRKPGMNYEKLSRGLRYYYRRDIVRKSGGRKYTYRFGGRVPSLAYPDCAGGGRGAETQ
To be noted: protein: recombinant; tags: N-terminal GST; dsDNA, one strand shown. A digest of the protocol: as §1

Test [14] has as its target T9, ELF3 (Homo sapiens, UniProt P78545 1-371).
T9 sequence: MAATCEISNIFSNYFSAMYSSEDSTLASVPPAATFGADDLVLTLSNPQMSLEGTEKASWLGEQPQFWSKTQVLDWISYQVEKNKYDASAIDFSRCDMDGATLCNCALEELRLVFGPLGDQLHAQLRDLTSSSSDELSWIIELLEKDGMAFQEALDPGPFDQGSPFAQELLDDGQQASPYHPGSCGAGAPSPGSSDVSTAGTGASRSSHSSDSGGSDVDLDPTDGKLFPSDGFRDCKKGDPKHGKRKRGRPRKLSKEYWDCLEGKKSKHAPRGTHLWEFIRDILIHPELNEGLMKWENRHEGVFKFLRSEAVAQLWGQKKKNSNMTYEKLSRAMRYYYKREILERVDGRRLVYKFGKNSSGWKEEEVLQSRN
The conditions noted are these: protein: recombinant; tags: N-terminal GST; dsDNA, one strand shown. Summed up:
as §1

In test [15] the target is ETV1 (Homo sapiens, UniProt P50549 1-477). The conditions noted are these: protein: recombinant; tags: N-terminal GST; dsDNA, one strand shown. A digest of the protocol:
as §1

For test [16], the target named is T10, EHF (Homo sapiens, UniProt Q9NZC4 1-300).
T10 sequence: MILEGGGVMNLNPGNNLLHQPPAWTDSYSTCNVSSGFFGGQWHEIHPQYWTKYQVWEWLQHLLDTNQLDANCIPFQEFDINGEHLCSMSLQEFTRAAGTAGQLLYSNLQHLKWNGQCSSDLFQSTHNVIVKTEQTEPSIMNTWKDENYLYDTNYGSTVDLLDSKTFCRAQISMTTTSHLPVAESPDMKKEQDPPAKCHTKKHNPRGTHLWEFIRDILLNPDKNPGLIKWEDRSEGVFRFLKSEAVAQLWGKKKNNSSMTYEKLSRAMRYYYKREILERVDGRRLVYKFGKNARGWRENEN
To be noted: protein: recombinant; tags: N-terminal GST; dsDNA, one strand shown. A digest of the protocol: as §1

For test [17], the target named is CRX (Homo sapiens, UniProt O43186 1-299). The conditions noted are these: protein: recombinant; tags: N-terminal GST; dsDNA, one strand shown. A digest of the protocol:
as §1

ELF4, sequence (Q99607 whole entry): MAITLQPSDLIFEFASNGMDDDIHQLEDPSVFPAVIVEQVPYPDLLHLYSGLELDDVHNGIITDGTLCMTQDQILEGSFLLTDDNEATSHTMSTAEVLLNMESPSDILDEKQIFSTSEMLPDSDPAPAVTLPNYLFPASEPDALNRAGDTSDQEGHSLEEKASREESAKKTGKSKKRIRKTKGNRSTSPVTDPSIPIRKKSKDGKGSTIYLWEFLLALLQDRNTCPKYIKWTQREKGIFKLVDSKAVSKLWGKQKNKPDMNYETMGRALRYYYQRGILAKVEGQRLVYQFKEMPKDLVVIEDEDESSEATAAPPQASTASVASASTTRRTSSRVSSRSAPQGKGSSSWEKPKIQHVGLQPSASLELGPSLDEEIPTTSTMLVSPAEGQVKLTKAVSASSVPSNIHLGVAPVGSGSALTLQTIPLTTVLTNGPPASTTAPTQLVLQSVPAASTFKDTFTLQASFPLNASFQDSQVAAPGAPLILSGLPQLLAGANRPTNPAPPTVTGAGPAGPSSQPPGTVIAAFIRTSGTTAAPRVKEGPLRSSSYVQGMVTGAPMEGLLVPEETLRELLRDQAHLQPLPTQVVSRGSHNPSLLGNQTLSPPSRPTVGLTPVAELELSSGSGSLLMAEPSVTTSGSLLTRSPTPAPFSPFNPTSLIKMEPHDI
ETV5, sequence (P41161 whole entry): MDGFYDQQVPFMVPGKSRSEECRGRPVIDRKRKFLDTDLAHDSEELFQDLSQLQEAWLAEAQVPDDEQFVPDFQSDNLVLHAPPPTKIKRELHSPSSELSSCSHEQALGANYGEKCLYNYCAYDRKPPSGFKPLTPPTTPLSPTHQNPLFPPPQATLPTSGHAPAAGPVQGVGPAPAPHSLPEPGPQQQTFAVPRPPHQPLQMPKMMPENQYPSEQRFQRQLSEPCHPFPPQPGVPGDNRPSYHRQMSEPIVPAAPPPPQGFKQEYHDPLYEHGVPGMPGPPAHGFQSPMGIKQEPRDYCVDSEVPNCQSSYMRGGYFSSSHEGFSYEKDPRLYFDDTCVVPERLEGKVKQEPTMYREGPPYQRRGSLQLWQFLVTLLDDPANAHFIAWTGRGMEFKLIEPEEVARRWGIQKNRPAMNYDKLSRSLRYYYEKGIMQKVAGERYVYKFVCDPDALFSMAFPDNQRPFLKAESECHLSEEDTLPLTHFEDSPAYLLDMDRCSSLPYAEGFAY
HSF1, sequence (Q00613 whole entry): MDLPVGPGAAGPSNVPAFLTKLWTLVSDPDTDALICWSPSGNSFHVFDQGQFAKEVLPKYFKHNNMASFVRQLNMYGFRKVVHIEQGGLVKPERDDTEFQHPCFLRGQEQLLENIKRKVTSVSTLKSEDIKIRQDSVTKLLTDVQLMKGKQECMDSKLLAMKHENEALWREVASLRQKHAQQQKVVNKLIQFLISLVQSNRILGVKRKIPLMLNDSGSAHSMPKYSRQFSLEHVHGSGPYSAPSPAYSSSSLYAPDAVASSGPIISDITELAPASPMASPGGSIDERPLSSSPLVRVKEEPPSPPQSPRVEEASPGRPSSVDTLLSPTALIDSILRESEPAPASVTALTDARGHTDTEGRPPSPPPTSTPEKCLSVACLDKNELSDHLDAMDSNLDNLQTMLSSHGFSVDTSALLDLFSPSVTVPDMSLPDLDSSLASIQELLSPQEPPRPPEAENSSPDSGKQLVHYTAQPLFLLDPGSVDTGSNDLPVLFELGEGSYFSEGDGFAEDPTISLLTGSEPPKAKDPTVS
ETV1, sequence (P50549 whole entry): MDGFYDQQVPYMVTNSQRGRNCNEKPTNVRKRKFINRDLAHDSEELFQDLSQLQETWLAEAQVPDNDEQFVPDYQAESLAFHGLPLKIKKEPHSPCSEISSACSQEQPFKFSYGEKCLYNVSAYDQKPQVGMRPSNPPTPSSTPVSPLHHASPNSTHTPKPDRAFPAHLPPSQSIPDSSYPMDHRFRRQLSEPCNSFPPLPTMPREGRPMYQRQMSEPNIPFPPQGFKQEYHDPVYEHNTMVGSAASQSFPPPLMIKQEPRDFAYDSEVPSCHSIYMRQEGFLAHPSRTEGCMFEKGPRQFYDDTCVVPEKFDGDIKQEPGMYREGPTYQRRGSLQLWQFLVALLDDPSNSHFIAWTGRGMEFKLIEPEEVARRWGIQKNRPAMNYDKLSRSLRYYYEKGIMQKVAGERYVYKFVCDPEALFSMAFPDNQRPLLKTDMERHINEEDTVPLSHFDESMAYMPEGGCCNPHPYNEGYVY
ELF1, sequence (P32519 whole entry): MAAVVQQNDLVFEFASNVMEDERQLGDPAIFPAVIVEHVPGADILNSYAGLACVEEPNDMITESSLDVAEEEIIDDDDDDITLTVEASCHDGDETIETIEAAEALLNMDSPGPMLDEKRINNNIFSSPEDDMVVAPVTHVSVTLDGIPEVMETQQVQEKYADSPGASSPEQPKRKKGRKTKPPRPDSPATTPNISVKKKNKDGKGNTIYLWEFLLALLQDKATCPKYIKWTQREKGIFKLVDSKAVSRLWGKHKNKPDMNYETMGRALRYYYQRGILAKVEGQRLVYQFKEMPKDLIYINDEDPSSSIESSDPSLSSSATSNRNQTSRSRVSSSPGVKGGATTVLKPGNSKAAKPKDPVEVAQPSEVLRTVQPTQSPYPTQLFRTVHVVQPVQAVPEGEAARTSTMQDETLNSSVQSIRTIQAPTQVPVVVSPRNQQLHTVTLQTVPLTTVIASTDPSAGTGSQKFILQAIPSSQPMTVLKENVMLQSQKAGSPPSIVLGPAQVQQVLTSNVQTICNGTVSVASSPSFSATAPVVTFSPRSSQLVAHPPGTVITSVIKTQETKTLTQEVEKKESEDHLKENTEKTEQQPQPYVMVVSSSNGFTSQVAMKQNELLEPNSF
CRX, sequence (O43186 whole entry): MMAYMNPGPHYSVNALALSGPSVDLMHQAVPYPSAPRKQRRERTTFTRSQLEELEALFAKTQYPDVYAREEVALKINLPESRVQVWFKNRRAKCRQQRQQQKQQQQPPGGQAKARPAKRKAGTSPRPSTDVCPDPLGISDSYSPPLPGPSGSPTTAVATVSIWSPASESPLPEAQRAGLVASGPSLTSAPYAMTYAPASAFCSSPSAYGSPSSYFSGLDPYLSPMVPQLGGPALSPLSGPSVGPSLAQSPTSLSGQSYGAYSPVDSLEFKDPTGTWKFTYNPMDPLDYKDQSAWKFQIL

Take AGACCT: the binding signal in test [1] is 1.01 fold enrichment (6-mer frequency, TF over GST control); in test [2], 1.04 fold enrichment (6-mer frequency, TF over GST control); in [3], 1.02 fold enrichment (6-mer frequency, TF over GST control); in [4] it was 1 fold enrichment (6-mer frequency, TF over GST control); in test [5], 1.05 fold enrichment (6-mer frequency, TF over GST control); in test [6] it was 1.06 fold enrichment (6-mer frequency, TF over GST control). Further, the binding signal in [7] was 1.01 fold enrichment (6-mer frequency, TF over GST control); in test [8], 1.04 fold enrichment (6-mer frequency, TF over GST control); in [9] it was 1.04 fold enrichment (6-mer frequency, TF over GST control); in [10], 1.02 fold enrichment (6-mer frequency, TF over GST control); in [11], 1.12 fold enrichment (6-mer frequency, TF over GST control); in [12], 1.07 fold enrichment (6-mer frequency, TF over GST control). In addition, the binding signal in test [13] was 1.2 fold enrichment (6-mer frequency, TF over GST control); in [14], 1.08 fold enrichment (6-mer frequency, TF over GST control); in test [15] it was 1.04 fold enrichment (6-mer frequency, TF over GST control).

For ATCGCA, the binding signal in test [1] was 1.07 fold enrichment (6-mer frequency, TF over GST control); in test [2], 1.07 fold enrichment (6-mer frequency, TF over GST control); in test [3], 1.1 fold enrichment (6-mer frequency, TF over GST control); in [4], 1.03 fold enrichment (6-mer frequency, TF over GST control); in test [5], 1.08 fold enrichment (6-mer frequency, TF over GST control); in test [16], 1.02 fold enrichment (6-mer frequency, TF over GST control). In addition, the binding signal in test [7] was 1.06 fold enrichment (6-mer frequency, TF over GST control); in test [8], 1.01 fold enrichment (6-mer frequency, TF over GST control); in test [9], 1 fold enrichment (6-mer frequency, TF over GST control); in test [10], 1.03 fold enrichment (6-mer frequency, TF over GST control); in [11], 1.12 fold enrichment (6-mer frequency, TF over GST control); in test [12] it was 1.06 fold enrichment (6-mer frequency, TF over GST control). Also, the binding signal in test [17] is 1.17 fold enrichment (6-mer frequency, TF over GST control); in test [15] it was 1.06 fold enrichment (6-mer frequency, TF over GST control).

The values above are taken from paper PMC7862700, “An all-to-all approach to the identification of sequence-specific readers for epigenetic DNA modifications on cytosine”.
